Most compounds without a hit are left out; they make up all but 3% or so of the library.
EWS-Fli block – blocks EWS/Fli oncoprotein-driven transcription | A673 NR0B1-luciferase reporter, viability-normalised | inhibition, % at 12.6 µM | actives 0.67% (n = 350,000);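 active = mean inhibition of at least 50% after viability correction, with every replicate also passing that limit; inconclusive = mean reaches 50% but only one of two replicates passes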;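 also: firefly luciferase signal divided by Alamar Blue viability fluorescence both relative to DMSO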
Shn3 3UTR inh – Schnurri-3 reporter inhibition in Clone20 osteoblasts. Clone20 osteoblast Shn3 3'UTR firefly luciferase, 24 h. inhibition, % at 12.5 µM. actives 0.52% (n = 360,000). AID 588674;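 active = mean inhibition of at least 75% with every replicate also reaching 75%; inconclusive = mean inhibition at least 75% but some replicate below; inactive = mean inhibition below 75%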;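 also: 0% = median of neutral control wells and 100% = pilot-screen positive control compound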
ABHD5-PLIN5 inh – blocks binding of human ABHD5 to perilipin-5 | Split G. princeps luciferase complementation, luminescence, 4 h | Q00G26+Q8WTS1 | actives 0.78% (n = 360,000) | inhibition, % at 4 µM;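 active = inhibition above the mean inhibition across every tested compound plus 3 SD, cut at about 22% in these data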;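 also: 0% = DMSO only wells and the 100% control is not disclosed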
Target sequence (Q00G26 whole entry, looked up): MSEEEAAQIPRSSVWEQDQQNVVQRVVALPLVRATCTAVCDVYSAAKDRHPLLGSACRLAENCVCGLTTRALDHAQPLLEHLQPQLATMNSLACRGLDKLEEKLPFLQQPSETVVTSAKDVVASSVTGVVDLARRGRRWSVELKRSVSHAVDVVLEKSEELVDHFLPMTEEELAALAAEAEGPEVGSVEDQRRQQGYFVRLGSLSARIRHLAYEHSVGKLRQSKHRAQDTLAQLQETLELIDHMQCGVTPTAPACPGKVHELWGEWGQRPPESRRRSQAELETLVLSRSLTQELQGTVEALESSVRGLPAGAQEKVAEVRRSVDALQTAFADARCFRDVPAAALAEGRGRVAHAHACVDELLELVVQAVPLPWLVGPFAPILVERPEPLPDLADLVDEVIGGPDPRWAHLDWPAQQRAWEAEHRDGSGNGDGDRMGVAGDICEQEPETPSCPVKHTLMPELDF
Target sequence (Q8WTS1 whole entry, looked up): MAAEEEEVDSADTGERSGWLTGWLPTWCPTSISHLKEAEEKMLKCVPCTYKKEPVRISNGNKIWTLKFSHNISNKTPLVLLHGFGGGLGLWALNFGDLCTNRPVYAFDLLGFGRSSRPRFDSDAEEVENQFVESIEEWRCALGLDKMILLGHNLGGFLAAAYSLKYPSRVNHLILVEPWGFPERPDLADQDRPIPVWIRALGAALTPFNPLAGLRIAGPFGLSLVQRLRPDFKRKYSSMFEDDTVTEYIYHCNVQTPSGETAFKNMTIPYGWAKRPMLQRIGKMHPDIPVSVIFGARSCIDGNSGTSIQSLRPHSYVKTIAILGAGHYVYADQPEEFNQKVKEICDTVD
PAX8 reporter – PAX8 transcriptional activity inhibition; RMG-I TPO-luciferase reporter, SteadyGlo, 24 h; inhibition, % at 12.6 µM; actives 1.2% (n = 360,000); AID 652154;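 active = mean replicate inhibition at least 60% with every replicate also reaching 60%; inconclusive = only one of the two criteria is met; inactive = mean below 60% and not all replicates reaching 60%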;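 also: luciferase light reporting Pax8 driven TPO promoter activity; plate controls were median of neutral control wells for no effect and mitoxantrone controls for full effect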
TRPM1 prom inh – inhibitors of MITF-driven TRPM1 promoter in melanoma cells; inhibition, % at 12.5 µM; actives 0.83% (n = 330,000); AID 488899; SK-MEL-5 TRPM1 promoter luciferase, 24 h;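 active = mean inhibition across replicates of 60% or more, whatever share of single replicates reaches that level; inconclusive = some that reach 60%, reason not given; inactive = mean inhibition across replicates below 60%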
Peg3 prom inh-1 – Peg3 promoter activity inhibition. HeLa PEG-Prom luciferase reporter, luminescence, overnight. actives 1.7% (n = 360,000). inhibition, % at 20 µM. AID 588405;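 active = inhibition of at least 50% at 20 µM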
Peg3 prom inh-2 – Peg3 promoter inhibition confirmation. shares compounds with Peg3 prom inh-1. HeLa PEG-Prom luciferase reporter, luminescence, overnight. inhibition, % at 20 µM. actives 84% (n = 1,300). AID 602417;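 active = at 20 µM dose, 40% or more inhibition averaged across four replicates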
The depositor's hits bear a star; ? = inconclusive; / = no result shown; ! = repeats disagree.

SMILES | EWS-Fli block | Shn3 3UTR inh | ABHD5-PLIN5 inh | PAX8 reporter | TRPM1 prom inh | Peg3 prom inh-1 | Peg3 prom inh-2
CCc1ccc(Oc2coc3cc(OCC(=O)Nc4cc(C)ccc4C)ccc3c2=O)cc1 | 39 | 25 | 5 | 3 | 42 | 54* | 43*
O=S(=O)(CC(CN1CCCCC1)N1CCCCC1)c1ccccc1 (stereo not given) | -5 | -15 | 3 | 64* | 47 | 67* | 88*
COc1ccc2nc3n(c(=O)c2c1)-c1cc2ccccc2cc1C(=O)NC3Cc1ccc(O)cc1 (stereo not given) | 43 | 39 | 1 | 51 | / | 78* | 86*
CN1C(=O)c2cc(NC(=O)c3ccno3)ccc2OC[C@H]2O[C@@H](CC(=O)Nc3ccccc3)CC[C@@H]21 | 5 | / | / | 6 | / | / | /
CCNC(=O)[C@H]1[C@H](CO)[C@H]2Cn3c(ccc(-c4ccccc4F)c3=O)[C@@H]1N2C(=O)CC | -7 | / | / | -11 | / | / | /
COc1ccccc1N(CC(=O)N/N=C/c1c(O)ccc2ccccc12)S(C)(=O)=O | / | 73 | 8 | 8 | 48 | 50* | 70*
CC(C)CC(NS(=O)(=O)OCC(Cl)(Cl)Cl)c1ccccc1 (stereo not given) | 16 | 24 | -5 | 2 | -1 | 57* | 45*
O=[N+]([O-])c1cnc(Sc2ccncn2)c([N+](=O)[O-])c1 | 22 | 3 | -9 | -2 | / | 113* | /
Cc1cc(-c2ccc(C(C)C)c(S(=O)(=O)N3CCOc4ccccc43)c2)on1 | 4 | 40 | -17 | 31 | 3 | 16 | /
CO[C@@H]1CN(C)C(=O)c2cc(NC(=O)CC(F)(F)F)ccc2OC[C@@H](C)N(CC2CC2)C[C@@H]1C | -18 | / | / | 15 | / | / | /
CO[C@H]1CN(C)C(=O)c2ccc(NS(C)(=O)=O)cc2OC[C@H](C)NC[C@H]1C | 3 | / | / | / | / | / | /
O=C(CN1C(=O)COc2ccccc21)NCCCN1CCOCC1 | 0 | 4 | 3 | 2 | 14 | 0 | /
O=C(NCC1CCCO1)C(c1ccc(F)cc1)N(C(=O)Cn1nnc(-c2ccc(F)cc2)n1)c1cccc(O)c1 (stereo not given) | 1 | 23 | 19 | 3 | 4 | 56* | 51*
CC(C)(C)C(=O)Nc1ccc(NC(=O)c2ccco2)nc1 | 88* | 90* | 1 | 109* | 92* | 108* | 92*
CCCCNC(=O)C(OC(=O)c1ccccc1)c1ccco1 (stereo not given) | -4 | / | / | 11 | / | / | /
COc1ccc(S(=O)(=O)Nc2cccc3c2O[C@H](CN(C)Cc2ccc(C(=O)Nc4ccccc4N)cc2)[C@@H](C)CN([C@@H](C)CO)C3=O)cc1 | -1 | / | / | 12 | / | / | /
O=C(NCC1CC1)[C@H]1[C@H](CO)[C@H]2Cn3c(ccc(-c4cccc(F)c4)c3=O)[C@H]2N1CC1CCOCC1 | -1 | / | / | / | / | / | /
Cc1cccc(C)c1NC(=O)c1nc(S(=O)(=O)Cc2ccccc2)ncc1Cl | 73* | 96* | 71* | 28 | 91* | 100* | 97*
Cc1nc(N2CCN(c3ccccn3)CC2)c2c(C)c(C(=O)Nc3ccccc3F)sc2n1 | -11 | 14 | -2 | 7 | -10 | 73* | 66*
Cc1ccc(S(=O)(=O)Nc2ccc3c(c2)CC(=O)N([C@@H](C)CO)C[C@@H](C)[C@@H](CN(C)Cc2ccc(Cl)c(Cl)c2)O3)cc1 | 15 | / | / | -1 | / | / | /
CCCC#Cc1cnc2c(c1)C(=O)N([C@H](C)CO)C[C@@H](C)[C@@H](CN(C)C(=O)Cc1ccncc1)O2 | 8 | / | / | / | / | / | /
CCOc1ccc2[nH]c(=O)c(CN(Cc3ccco3)C(=O)c3cccc(F)c3)cc2c1 | / | 13 | 17 | / | 16 | 25 | /
COc1ccc(S(=O)(=O)Nc2ccc3c(c2)C(=O)N([C@H](C)CO)C[C@H](C)[C@@H](CN(C)Cc2ccc(Cl)c(Cl)c2)OCCCC[C@H](C)O3)cc1 | 17 | / | / | 47 | / | / | /
Cc1ccc(-c2cc(-c3ccccc3)no2)c(O)c1 | / | -12 | -4 | -49 | 10 | -101 | /
C[C@H]1CN([C@@H](C)CO)C(=O)c2cccc(NS(=O)(=O)c3ccccc3)c2O[C@@H]1CN(C)Cc1ccncc1 | -3 | / | / | -17 | / | / | /
SMILES | EWS-Fli block | Shn3 3UTR inh | ABHD5-PLIN5 inh | PAX8 reporter | TRPM1 prom inh | Peg3 prom inh-1 | Peg3 prom inh-2
CC1=NN(c2cccc(C(=O)O)c2)C(=O)/C1=C\C=C/c1ccccc1 | 46 | 60 | 20 | 2 | / | 78* | 52*
CC(=O)n1cc(N(C(=O)CCl)c2ccc([N+](=O)[O-])cc2)c2ccccc21 | 56* | / | 11 | 19 | 69* | 90* | 99*
COc1ccc(C[C@H]2CN3C(=NC[C@@H]3Cc3ccc(O)cc3)N2C[C@H](C)NC(=O)c2ccc(C)c(Br)c2)cc1 | / | -4 | 19 | / | -3 | 101* | 97*
Oc1[nH]c2c(Cl)cc(Cl)cc2c1N=NC(=S)NCC1CCCO1 (stereo not given) | / | 85 | -2 | / | 34 | 97* | 38
O=C(Nc1cccc(S(=O)(=O)N2CCOCC2)c1)c1ccc2c(=O)n3c(nc2c1)CCCCC3 | 14 | 63 | -2 | 8 | 6 | 51* | 51*
Fc1ccc(-c2nn(-c3ccccc3)cc2CNCc2ccccc2)cc1 | 15 | -2 | -4 | -11 | -3 | 62* | 17
CCC(=O)Nc1ccc2c(c1)C(=O)N(C)[C@@H]1CC[C@H](CC(=O)NCCc3ccncc3)O[C@H]1CO2 | 1 | / | / | -2 | / | / | /
CC1=CC(=C2C(=O)c3ccccc3C2=O)C=C(C)N1Cc1ccco1 | -97 | 14 | 7 | -18 | -45 | -221 | /
C[C@@H]1CN([C@H](C)CO)C(=O)c2cc(NC(=O)CCN3CCOCC3)ccc2O[C@@H]1CN(C)Cc1ccc(Cl)c(Cl)c1 | / | / | / | 4 | / | / | /
COc1ccccc1CNC(=O)c1c(N)n(CCCN2CCOCC2)c2nc3ccccc3nc12 | / | -5 | 12 | / | -10 | 60* | 85*
C[C@@H]1CN([C@H](C)CO)C(=O)c2cccc(NC(=O)C3CC3)c2O[C@@H]1CN(C)S(=O)(=O)c1ccc(Cl)cc1 | -1 | / | / | / | / | / | /
O=C(N/N=C/c1ccccc1)c1ccc2c(c1)OCO2 | -15 | -49 | -7 | -65 | -42 | -106 | /
C[C@@H]1CCCCO[C@H](CN(C)S(C)(=O)=O)[C@H](C)CN([C@@H](C)CO)C(=O)c2cc(NS(=O)(=O)c3ccc(Cl)cc3)ccc2O1 | -3 | / | / | -18 | / | / | /
Cc1ccc(C(=O)Nc2ncc([N+](=O)[O-])s2)cc1 | 76* | 81 | -12 | 87* | 63* | 76* | 56*
O=C1C=C(Nc2ccc(F)cc2)c2ccccc2C1=O | -52 | 8 | 2 | -82 | 97* | 12 | /
Cc1ccc(N(Cc2cc(=O)[nH]c3ccccc23)C(=O)CCl)c(C)c1 | 67* | -4 | -10 | 69* | ? | 71* | 76*
Cc1nn(CC(=O)NCc2ccc(OC(C)C)cc2)c(=O)c2cc(-c3ccccc3)nn12 | / | -16 | 0 | / | 5 | 51* | 15
